Assay results reported in PubChem BioAssay AID540303 (National Center for Advancing Translational Sciences (NCATS), 2011).
Screen size: about 330,000 compounds; about 1,000 (0.3%) were called active. A call without a number means that no potency is given here. Roughly 3% stayed inconclusive and do not appear here. Calls follow the shape of the dose curve; as a rule, active = well fitted inhibition curve with a large enough effect; inconclusive = small, poorly fitted or top-dose-only effect; inactive = no such curve, though single readings can be large or run the other way; tested in mouse RAW 264.7 cells. Many of the other results were omitted from the sample, so actives are more common in it than they were.

Test: qHTS for Inhibitors of Cell Surface uPA Generation; also: nearly all actives have a fitted effect of over 55% in size
Settings: cell surface uPA generation assay; series mostly up to 38.3 µM
Excerpt: The overall objective of this project is to perform a quantitative high throughput screen (qHTS) to identify novel compounds that inhibit the generation of cell surface urokinase activity. The urokinase plasminogen activator (uPA) is one of the two primary endogenous systems that mediate plasminogen activation into plasmin. Members of this system, including uPA and its receptor (uPAR), are overexpressed in several malignant tumors. This system plays a major role in adhesion, migration, invasion and metastasis of cancer cells. Small molecule inhibitors of the uPA system will serve as probes to understand the molecular mechanisms of the uPA cascade and better understanding the microenvironmental circumstances that facilitate the activation of plasminogen by uPA, and finally may provide novel candidate agents for anticancer drug therapy.
[…] […] Upon inhibition of the uPA activation cascade, the subsequent cell surface uPA activity-dependent translocation of LF into the cytoplasm is inhibited. ATP-Lite is used to measure intracellular ATP concentrations, which remain increased if LF entry into the cytoplasm is inhibited. This validation assay was performed using a small set of validation compounds.
NIH Chemical Genomics Center [NCGC]
NIH Molecular Libraries Probe Centers Network [MLPCN]
Assay Submitter (PI): Thomas Bugge, National Institute of Dental and Craniofacial Research, NIH
Cultured RAW 264.7 were dispensed into 1536-well clear bottom, white walled tissue culture plates at a density of 4000 cells/well and were incubated overnight (12-16 h) at 37 C in a 5% CO2 incubator. Serially diluted compounds in 23 nl DMSO were added to cells. […] Compound and reagent-treated plates were incubated for 24 h at 37 C in a 5% CO2 incubator. Perkin Elmer ATPlitetrade mark 1 step (3 ul) was then added to each well. Luminescence was detected using a Perkin Elmer ViewLuxtrade mark plate reader.
1.Dispensing RAW 264.7 cells into 1536-well, white walled tissue culture plates at a density of 4000 cells/well (4 uL).
2.Incubation at 37 C in a 5% CO2 incubator overnight.
3.Serially diluting compounds (1:5 serial dilution; 0.0024 uM to […] final concentration) in 23 nl DMSO.
5.Incubating the compound and reagent-treated plates for 24 hours at 37 C in a 5% CO2 incubator.
6.Adding ATP-Lite (3 ul).
7.Reading plates by ViewLux with an exposure length of 5 seconds.
Potency is read from the fitted curve at half-maximal effect.

Row | Structure (SMILES) | Potency
1 | CC(C)Cn1cnc2c(SCc3ccc(Cl)cc3)nc(N)nc21 | inactive
2 | Cc1csc(NC(=O)c2ccc(C)s2)n1 | inactive
3 | O=S(=O)(Cc1ccc(Cl)cc1Cl)c1ccc(Cl)cc1 | inactive
4 | CCc1c(Nc2ccccc2Cl)nc(N)[nH]c1=O | inactive
5 | O=c1[nH]c2c(c(=O)n1-c1ccccc1)CCO2 | inactive
6 | CCCN(CCC)S(=O)(=O)c1cc2c(cc1Br)CCN2C(=O)CC | inactive
7 | CC(=O)Nc1ccc(C(=O)Nc2cc(S(=O)(=O)N3CCOCC3)ccc2N2CCOCC2)cc1 | inactive
8 | CC(CNC(=O)Cn1cnc2c(OCc3ccccc3)ncnc21)c1ccccc1 (stereo unspecified) | inactive
9 | COC(=O)c1c(CCl)noc1C(=O)NC(C)C | 10 µM (active)
10 | Cc1ccccc1-c1ccc(Nc2ccc(C(=O)N3CCOCC3)cc2)nn1 | inactive
11 | CC(=O)OCC(=O)C1(O)CCC2C3CC(C)C4=CC(=O)CCC4(C)C3C(O)CC21C (stereo unspecified) | inactive
12 | CC(C)(C)S(=O)(=O)N1Cc2cc(CO)cc(CCO)c2[C@H]1CCO | inactive
13 | O=C1C[C@@H]2c3c(cccc3CN1Cc1ccccc1)C[C@@H](O)[C@H]2O | inactive
14 | COc1ccc2c(c1)C(=O)CC(c1ccccc1)O2 (stereo unspecified) | inactive
15 | COc1ccc(CC2c3cc(OC)c(OC)cc3CC[N+]2(C)CCC(=O)OCCCCCOC(=O)CC[N+]2(C)CCc3cc(OC)c(OC)cc3C2Cc2ccc(OC)c(OC)c2)cc1OC (stereo unspecified) | 10 µM (active)
16 | O=C(NN=CC=Cc1ccccc1)C(O)C(O)C(=O)NN=CC=Cc1ccccc1 (stereo unspecified) | inactive
17 | COc1cc(SC)ccc1C(=O)NCCOc1ccccc1Cl | inactive
18 | CCOc1ccccc1NC(=S)C(=C([O-])c1ccc2c(c1)OCCO2)[n+]1ccc(CC)cc1 | inactive
19 | Cc1ccc(C(=O)N2CCN(C(=O)N3CCOCC3)CC2)cc1 | inactive
20 | Oc1ccccc1CN1CCN(C(c2ccccc2)c2ccccc2)CC1 | inactive
21 | COc1cccc(CNC(=O)c2nnn(CC(=O)Nc3cc(C)ccc3C)c2N)c1 | inactive
22 | O=C(NCCCn1ccnc1)c1cc(Br)c(Br)s1 | inactive
23 | COc1cc(C)cc(CN2CCC(Cc3ccccc3)CC2)c1O | inactive

Row | Structure (SMILES) | Potency
24 | Cc1cc(C)c([N+](=O)[O-])cc1-c1ccc(/C=N/NC(=O)c2nonc2N)o1 | inactive
25 | COc1ccc(C(=O)NC2=NCCS2)c(OC)c1 | inactive
26 | CSCCC(NC(=O)COc1ccccc1)C(=O)OCc1ccc(Cl)cc1 (stereo unspecified) | inactive
27 | COc1ccc(N=C2C=CC(=O)O2)cc1 | inactive
28 | C[C@@H](NC(=O)[C@@H]1Cc2ccccc2CN1)C(=O)NC1CCCC1 | 7.08 µM (active)
29 | COC(=O)c1cc(OCC(=O)NC2CCCc3ccccc32)cc(C(=O)OC)c1 (stereo unspecified) | inactive
30 | COc1ccc(-c2cc3ncccc3cn2)cc1 | 10 µM (active)
31 | O=C(O)c1ccc(Cn2cnc3c(=S)nc[nH]c32)cc1 | inactive
32 | CC(NC(=O)CCC(=O)N1CCN(S(=O)(=O)c2ccc(Cl)cc2)CC1)c1ccccc1 (stereo unspecified) | inactive
33 | O=C(Nc1ncccc1O)c1ccc(S(=O)(=O)N2CCCCCC2)cc1 | inactive
34 | CCc1ccc(C(=O)C(C)OC(=O)CN2C(=O)NC3(CCCC3)C2=O)cc1 (stereo unspecified) | inactive
35 | Oc1ccc(Br)cc1/C=N/Nc1ccccn1 | 2.82 µM (active)
36 | CCCNC(=O)c1onc(CSc2ccc(F)cc2)c1C(=O)NC(C)C | inactive
37 | CC(C)(C)OC(=O)NNc1c2ccccc2nc2ccccc12 | inactive
38 | Cc1ccc(S(=O)(=O)CCC(=O)OCC(=O)N(C)Cc2ccccc2)cc1 | inactive
39 | CCc1nc(Nc2ccc(NC(C)=O)cc2)c2oc3ccccc3c2n1 | inactive
40 | CC(C)=CCc1ccc(O)c(=O)cc1C(C)C | inactive
41 | COc1ccc(NC(=S)NC2CCS(=O)(=O)C2)cc1 (stereo unspecified) | inactive
42 | COc1ccc(C(=O)Nc2cccc(NC(=O)c3ccc(OC)cc3OC)n2)c(OC)c1 | inactive
43 | COc1cc(/C=N/N=C(\N)c2nonc2N)cc(OC)c1OC | inactive
44 | CN(C(=O)c1cccc(NC(=O)Cc2cccc(NC(=O)C3CCCN(C(=O)C4CC4)C3)c2)c1)C1CCC1 (stereo unspecified) | inactive
45 | COc1ccc(CNCCCn2cnc3c(OCc4ccccc4)ncnc32)cc1 | inactive
46 | Cc1ccc(-c2cn3cc(C)ccc3n2)cc1 | inactive

Row | Structure (SMILES) | Potency
47 | O=C(NCc1cccc(C(F)(F)F)c1)c1cccc(S(=O)(=O)N2CCN(Cc3ccccc3)CC2)c1 | inactive
48 | Oc1c(CN2CCCC2)cc(COCc2ccccc2)c2cccnc12 | 4.47 µM (active)
49 | Cc1ccc(CNC(=O)Cn2cnc3c(NCc4ccccc4)ncnc32)o1 | 11.2 µM (active)
50 | COc1cc(/C=C/c2ccc(/C=C/c3cc(OC)c(OC)c(OC)c3)cc2)cc(OC)c1OC | inactive
51 | O=S1(=O)CSCS(=O)(=O)C1 | inactive
52 | CCCCCCCCNS(=O)(=O)CCNC1CCCCC1 | inactive
53 | CC(NC(=O)c1ccccc1)C(=O)Nc1ccccc1 (stereo unspecified) | inactive
54 | CC1C(C)N(C(=O)CCl)c2ccccc2N1C(=O)CCl (stereo unspecified) | inactive
55 | O=C1CC(N2CCN(C(c3ccccc3)c3ccccc3)CC2)C(=O)N1 (stereo unspecified) | inactive
56 | CC(C)OC(=O)c1ccc(NCc2cc(O)ccc2O)cc1Cl | inactive
57 | COc1cccc(/C=N/Nc2ccc(S(=O)(=O)Nc3ccccc3C(=O)O)cc2[N+](=O)[O-])c1O | inactive
58 | CC(C)[C@@H](C(=O)OCC(=O)c1ccc2c(c1)NC(=O)CO2)N1C(=O)c2ccccc2C1=O | inactive
59 | O=c1c2ccccc2ncn1CCc1ccncc1 | inactive
60 | COc1cc(CN2CCC(C(N)=O)CC2)ccc1OCc1ccccc1 | inactive
61 | COc1ccc(C2NCCCC2c2ccccc2)cc1 (stereo unspecified) | inactive
62 | NC(=O)Nc1ccc(C(=O)OCC(=O)NC2CCCc3ccccc32)cc1 (stereo unspecified) | inactive
63 | Cc1[nH]c2ccc(C(=O)N3CCN(C)CC3)cc2c1C | inactive
64 | CC1CN(Cc2ccccc2)C(=S)NC1=O (stereo unspecified) | inactive
65 | Cc1cc(C)c(C=NNc2nc3c([nH]2)c(=O)n(C)c(=O)n3C)c(C)c1 | inactive
66 | COc1ccccc1N1CCN(C(=O)c2ccc(Cl)c(S(=O)(=O)N3CCCC3)c2)CC1 | inactive
67 | O=C(Cn1cnc2c(OCc3ccccc3)ncnc21)NCc1nc2ccccc2[nH]1 | inactive
68 | O=C(CCNC(=O)c1ccc(Cl)cc1)NC1CCCc2ccccc21 (stereo unspecified) | 5.62 µM (active)
69 | Cc1nc2cc(NC(=O)Nc3cccc(F)c3)ccc2n1C | 3.98 µM (active)

Row | Structure (SMILES) | Potency
70 | NN=C(NN=Cc1ccccc1)c1ccccc1 | inactive
71 | CCOc1ccc(/C=C(/C#N)c2nnc(N3CCOCC3)n2-c2ccccc2)cc1OC | inactive
72 | COc1cccc(CNC(=O)c2nnn(CC(=O)Nc3cc(Cl)ccc3C)c2N)c1 | inactive
73 | NC(=S)NN=C1CCCC(C(F)(F)F)C1 (stereo unspecified) | inactive
74 | COc1cc(C2c3cc4c(cc3C(O)C3COC(=O)C23)OCO4)cc(OC)c1OC (stereo unspecified) | inactive
75 | Cc1ccsc1/C=N/Nc1ccc(Cl)nn1 | inactive
76 | CC(=O)OC1CCC2(C)C(=CCC3C4CC(=O)N(O)C(=O)C4(C)CCC32)C1 (stereo unspecified) | inactive
77 | Cc1onc(-c2c(F)cccc2Cl)c1C(=O)Nc1cccc(S(=O)(=O)N2CCCCC2)c1 | inactive
78 | O=C(NCCc1ccccc1)c1cccc(NC(=O)c2ccccc2)c1 | inactive
79 | CC1(C)CC(N2CCN(C(c3ccccc3)c3ccccc3)CC2)=CC(=[N+]2CCCCC2)C1 | 1.12 µM (active)
80 | Cc1cn(C2CC(O)C(CO)O2)c(=O)n(CCCc2ccccc2)c1=O (stereo unspecified) | inactive
81 | C/C(=N\Nc1ccccc1)c1cccs1 | inactive
82 | CC(=O)Nc1ccc(Nc2c3ccccc3nc3ccccc23)cc1 | 1 µM (active)
83 | O=C(N/N=C/c1ccccn1)c1ccc(S(=O)(=O)N2CCCCCC2)cc1 | inactive
84 | CCOc1cccc(SCc2noc(C(=O)NC(C)C)c2C(=O)O)c1 | inactive
85 | Nc1ncnc2c1cnn2C1CC(O)C(CO)O1 (stereo unspecified) | inactive
86 | O=C(NCc1ccc2c(c1)OCO2)c1cc([N+](=O)[O-])ccc1N1CCOCC1 | 2.82 µM (active)
87 | CC1=CC(=NNS(=O)(=O)c2ccc([N+](=O)[O-])cc2)CC(C)(C)C1 | inactive
88 | Cc1cccc(NC(=S)N2CCC(C(=O)c3ccc(F)cc3)CC2)c1 | inactive
89 | CC(C)(C)OC(=O)N1CCC(C(=O)Nc2cccc(C(=O)NCCc3ccccc3)c2)CC1 | inactive
90 | Clc1ccc(-c2cc(-c3ccccn3)on2)c(Cl)c1 | 0.891 µM (active)
91 | Cc1cccc(-n2ncc(Cl)c(Cl)c2=O)c1 | 10 µM (active)
92 | COc1cccc(/C=N/Nc2ccc(Cl)nn2)c1 | inactive

Row | Structure (SMILES) | Potency
93 | O=C(CCC(=O)N1CCN(S(=O)(=O)c2ccc(Cl)cc2)CC1)NCc1cccc(C(F)(F)F)c1 | 12.6 µM (active)
94 | CCOc1ccccc1N1CCN(C(=O)c2ccc3[nH]c(C)c(C)c3c2)CC1 | 2.51 µM (active)
95 | O=C(NN=Cc1ccccc1O)NN=Cc1ccccc1O | inactive
96 | OCC(O)C1OCOC(C(O)CO)C1O (stereo unspecified) | inactive
97 | Oc1cccc(/C=N/Nc2ccc(Cl)nn2)c1O | 2.82 µM (active)
98 | O=C(Cc1ccc(S(=O)(=O)N2CCOCC2)s1)Nc1ccc(Br)c(C(F)(F)F)c1 | inactive
99 | CCCC(O)(c1ccccc1)C(c1ccccc1)c1ccccn1 (stereo unspecified) | inactive
100 | Cc1ccc(-c2cn3cc([N+](=O)[O-])ccc3n2)cc1 | inactive
101 | CCCCC(=O)NC(c1ccc(OC)c(OC)c1)c1ccc2cccnc2c1O (stereo unspecified) | inactive
102 | Cc1oc2c(c1C(=O)N1CCOCC1)C(=O)c1ccccc1C2=O | 2.51 µM (active)
103 | O=C(Nc1ccc(S(=O)(=O)Nc2nccs2)cc1)c1cc(-c2ccncc2)nc2ccccc12 | inactive
104 | COc1cc(SC)ccc1C(=O)Nc1nc(C)cs1 | 0.891 µM (active)
105 | CSCCC(NC(=O)COc1ccccc1)C(=O)N1CCN(c2cccc(C(F)(F)F)c2)CC1 (stereo unspecified) | inactive
106 | O=C(Cc1ccc(Cl)cc1)NC1CCS(=O)(=O)C1 (stereo unspecified) | inactive
107 | O=[N+]([O-])c1ccc(NS(=O)(=O)c2ccccc2)c(Cl)c1 | inactive
108 | c1ccc2c(c1)OC1OC2Oc2ccccc21 | inactive
109 | O=C(NCCCn1ccnc1)c1ccccc1F | inactive
110 | O=C(Nc1ccccc1)Oc1cccc2cccnc12 | inactive
111 | COC(=O)CNC(=O)c1cc(-c2ccncc2)nc2ccccc12 | inactive
